Reference: the supplement of paper PMC10849652
The full data set covers some 8,800 targets. This sample favours those with a hit. About 0.5% of all pairs of compound and target were hits.

Tests used:
Experiment in all cases: log2 fold change, soluble protein after heating vs DMSO (PISA); higher = thermal stabilisation; K562 lysate, 10 uM; active = over 0.2 and 3.5 SD of the protein, either way, in both replicates (recomputed)
[1] = compound: C#Cc1cccc(Nc2ncnc3cc(OCCOC)c(OCCOC)cc23)c1 [erlotinib]
Summary of the method: (§1)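 Dounce homogenisation of K562 pellets in PBS pH 7.4 with 1 mM MgCl2 produced a crude extract, used at 1 mg/mL protein. Exposure to 10 μM compound lasted 30 min, and aliquots were then heated for 3 min across 48°C-58°C, pooled and brought to 0.5% NP-40 at 4°C. The supernatant after 21,000xg for 90 min was quantified by TMTpro 16plex LC-MS/MS with channel sums equalised. Duplicate values are given as log-two fold change in thermal stability relative to solvent controls.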

[2] = compound: C/C(=N\NC(=O)C1=CC(=CC=C1)S(=O)(=O)N2CCOCC2)/C3=C(C=CC(=C3)Cl)O
Summary of the method: as §1

[3] = compound: C1=CC(=CC=C1C2=NC3=C(N2)C=C(C=C3)C(=O)N)OC4=CC=C(C=C4)Cl
Summary of the method: as §1

[4] = compound: C1=CC2=C(C=CC(=C2)/C=C\3/C(=O)NC(=NCC4=CC=CS4)S3)N=C1
Summary of the method: as §1

[5] = compound: C1=CC2=NC=CN=C2C=C1/C=C/3\C(=O)NC(=O)S3
Summary of the method: as §1

[6] = compound: C1=CC=C(C=C1)C2=NC(=C(N2)C3=CC=NC=C3)C4=CC(=C(C=C4)Cl)O
Summary of the method: as §1

[7] = compound: C1=CC=C2C(=C1)C3=NNC4=CC=CC(=C43)C2=O
Summary of the method: as §1

[8] = compound: C1CCN(C1)C(=O)NC2=CC=CC(=C2)NC3=NC=C(C(=N3)NCCC4=CN=CN4)Br
Summary of the method: as §1

[9] = compound: C1CN(CCC1(CC2=CC=C(C=C2)Cl)N)C3=NC=NC4=C3C=CN4
Summary of the method: as §1

[10] = compound: C1COCCN1CCN2C3=CC=CC=C3N=C2NC(=O)C4=CC(=CC=C4)[N+](=O)[O-] [IRAK-1-4 Inhibitor I]
Summary of the method: as §1

Measured: log2 fold change

AMD1 (UniProt P17707)
inactive: [1] 0.019 | [2] 0.011 | [3] -0.091 | [4] -0.075 | [5] 0.055 | [6] 0.061 | [7] 0.011 | [8] 0.114 | [9] -0.156 | [10] -0.036

APAF1 (UniProt O14727)
inactive: [1] 0.005 | [2] 0.084 | [3] -0.054 | [4] 0.019 | [5] -0.016 | [6] -0.029 | [7] -0.003 | [8] 0.022 | [9] 0.015 | [10] -0.021

ACADS (UniProt P16219)
inactive: [1] -0.013 | [2] 0.021 | [3] -0.013 | [4] 0.062 | [5] -0.012 | [6] 0.001 | [7] -0.046 | [8] 0.01 | [9] 0.027 | [10] 0.017

ACBD6 (UniProt Q9BR61)
inactive: [1] 0.013 | [2] -0.059 | [3] 0.029 | [4] 0.024 | [5] -0.032 | [6] -0.014 | [7] -0.075 | [8] -0.044 | [9] -0.01 | [10] 0.019

AKAP11 (UniProt Q9UKA4)
Sequence of UniProt Q9UKA4 (Q9UKA4 whole entry, looked up): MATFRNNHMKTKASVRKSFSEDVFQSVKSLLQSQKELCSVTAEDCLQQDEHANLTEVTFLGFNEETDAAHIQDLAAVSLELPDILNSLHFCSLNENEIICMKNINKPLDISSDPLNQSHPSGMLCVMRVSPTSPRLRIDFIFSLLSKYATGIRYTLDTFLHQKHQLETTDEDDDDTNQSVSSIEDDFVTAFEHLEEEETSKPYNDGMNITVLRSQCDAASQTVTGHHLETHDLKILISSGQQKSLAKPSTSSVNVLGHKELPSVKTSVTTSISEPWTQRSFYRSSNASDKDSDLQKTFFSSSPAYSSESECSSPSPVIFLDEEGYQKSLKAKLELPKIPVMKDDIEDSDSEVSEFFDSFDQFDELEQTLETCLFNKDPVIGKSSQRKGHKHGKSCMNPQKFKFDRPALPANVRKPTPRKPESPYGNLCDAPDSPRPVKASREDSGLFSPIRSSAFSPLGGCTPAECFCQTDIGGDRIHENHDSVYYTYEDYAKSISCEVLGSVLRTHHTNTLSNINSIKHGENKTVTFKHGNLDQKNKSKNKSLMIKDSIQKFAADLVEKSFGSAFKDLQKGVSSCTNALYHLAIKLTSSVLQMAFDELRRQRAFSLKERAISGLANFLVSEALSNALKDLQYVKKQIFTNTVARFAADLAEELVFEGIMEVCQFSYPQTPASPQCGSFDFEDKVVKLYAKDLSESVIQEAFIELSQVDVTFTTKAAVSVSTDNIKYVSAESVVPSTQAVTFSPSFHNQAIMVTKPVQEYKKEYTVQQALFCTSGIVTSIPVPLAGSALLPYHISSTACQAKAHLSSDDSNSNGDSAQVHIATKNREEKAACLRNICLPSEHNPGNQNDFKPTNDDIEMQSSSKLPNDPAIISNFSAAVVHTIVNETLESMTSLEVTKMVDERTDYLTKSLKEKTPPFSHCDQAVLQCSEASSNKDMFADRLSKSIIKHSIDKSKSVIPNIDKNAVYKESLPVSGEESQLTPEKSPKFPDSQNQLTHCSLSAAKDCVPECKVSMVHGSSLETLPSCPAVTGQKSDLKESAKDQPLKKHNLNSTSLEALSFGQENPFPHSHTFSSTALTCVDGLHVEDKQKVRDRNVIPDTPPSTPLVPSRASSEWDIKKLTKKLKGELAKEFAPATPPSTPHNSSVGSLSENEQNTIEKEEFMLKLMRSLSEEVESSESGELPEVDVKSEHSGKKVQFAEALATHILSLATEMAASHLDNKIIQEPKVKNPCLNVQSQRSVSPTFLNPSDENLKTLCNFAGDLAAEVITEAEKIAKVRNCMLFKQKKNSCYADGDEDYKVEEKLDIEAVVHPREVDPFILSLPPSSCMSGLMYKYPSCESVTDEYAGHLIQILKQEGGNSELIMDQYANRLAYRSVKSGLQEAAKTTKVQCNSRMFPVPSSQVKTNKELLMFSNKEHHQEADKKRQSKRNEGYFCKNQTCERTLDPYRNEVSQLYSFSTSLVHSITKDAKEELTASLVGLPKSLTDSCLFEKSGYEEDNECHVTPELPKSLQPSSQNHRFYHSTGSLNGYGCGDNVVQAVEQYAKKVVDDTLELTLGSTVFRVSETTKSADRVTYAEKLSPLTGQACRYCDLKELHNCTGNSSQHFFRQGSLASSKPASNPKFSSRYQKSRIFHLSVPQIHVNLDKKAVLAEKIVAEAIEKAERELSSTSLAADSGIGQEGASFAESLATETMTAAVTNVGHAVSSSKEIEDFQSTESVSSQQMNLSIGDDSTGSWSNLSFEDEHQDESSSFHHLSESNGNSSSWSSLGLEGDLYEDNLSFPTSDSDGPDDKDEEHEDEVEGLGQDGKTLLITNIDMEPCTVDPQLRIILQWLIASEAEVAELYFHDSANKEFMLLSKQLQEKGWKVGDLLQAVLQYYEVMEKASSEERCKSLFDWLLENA
active: [7] -0.361
inactive: [1] 0.114 | [2] 0.232 | [3] 0.037 | [4] 0.095 | [5] 0.016 | [6] 0.059 | [8] -0.064 | [9] 0.017 | [10] -0.071

ANXA5 (UniProt P08758)
inactive: [1] -0.011 | [2] -0.001 | [3] -0.024 | [4] 0.014 | [5] -0.016 | [6] -0.023 | [7] 0.009 | [8] -0.003 | [9] -0.049 | [10] -0.03

AGPS (UniProt O00116)
inactive: [1] 0.033 | [2] -0.086 | [3] -0.014 | [4] 0.037 | [5] 0.019 | [6] -0.039 | [7] -0.082 | [8] -0.034 | [9] 0.015 | [10] 0.023

ACOX1 isoform 2 (UniProt Q15067)
inactive: [1] -0.01 | [2] -0.023 | [3] 0.007 | [4] 0.007 | [5] 0.01 | [6] 0.011 | [7] -0.017 | [8] -0.007 | [9] 0.024 | [10] 0.081

ADAMTS5 (UniProt Q9UNA0)
inactive: [1] 0.027 | [2] 0.004 | [3] 0.044 | [4] -0.05 | [5] -0.046 | [6] 0.049 | [7] -0.001 | [8] 0.058 | [9] 0.073 | [10] 0.123

ADK (UniProt P55263)
Sequence of UniProt P55263 (P55263 whole entry, looked up): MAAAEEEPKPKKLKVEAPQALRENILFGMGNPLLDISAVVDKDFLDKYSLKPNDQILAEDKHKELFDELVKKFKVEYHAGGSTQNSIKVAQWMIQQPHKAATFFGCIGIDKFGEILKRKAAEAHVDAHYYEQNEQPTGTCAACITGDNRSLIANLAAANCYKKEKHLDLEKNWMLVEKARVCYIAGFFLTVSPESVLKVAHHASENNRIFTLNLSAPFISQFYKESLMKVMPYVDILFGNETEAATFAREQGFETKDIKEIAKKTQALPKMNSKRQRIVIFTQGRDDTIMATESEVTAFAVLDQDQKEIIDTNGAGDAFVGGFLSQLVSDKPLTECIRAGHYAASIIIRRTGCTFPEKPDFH
inactive: [1] 0.219 | [2] -0.024 | [3] -0.028 | [4] 0.132 | [5] -0.079 | [6] 0.047 | [7] 0.011 | [8] -0.049 | [9] 0.026 | [10] 0.063

ANXA11 (UniProt P50995)
inactive: [1] 0.015 | [2] 0.031 | [3] 0.025 | [4] -0.022 | [5] 0.017 | [6] -0.079 | [7] -0.016 | [8] 0.011 | [9] 0.033 | [10] 0.006

ANKRD27 (UniProt Q96NW4)
inactive: [1] 0.087 | [2] -0.025 | [3] 0.07 | [4] 0.04 | [5] -0.033 | [6] 0.02 | [7] -0.094 | [8] -0.036 | [9] 0 | [10] 0.014

ANP32E (UniProt Q9BTT0)
inactive: [1] 0.006 | [2] -0.006 | [3] 0.016 | [4] -0.021 | [5] 0.012 | [6] -0.004 | [7] -0.065 | [8] -0.025 | [9] 0.011 | [10] 0.023

ALDH1A1 (UniProt P00352)
inactive: [1] -0.048 | [2] 0.044 | [3] -0.054 | [4] 0.048 | [5] 0.008 | [6] -0.033 | [7] 0.132 | [8] 0.027 | [9] 0.012 | [10] -0.029

ABCA3 (UniProt Q99758)
Sequence of UniProt Q99758 (Q99758 whole entry, looked up): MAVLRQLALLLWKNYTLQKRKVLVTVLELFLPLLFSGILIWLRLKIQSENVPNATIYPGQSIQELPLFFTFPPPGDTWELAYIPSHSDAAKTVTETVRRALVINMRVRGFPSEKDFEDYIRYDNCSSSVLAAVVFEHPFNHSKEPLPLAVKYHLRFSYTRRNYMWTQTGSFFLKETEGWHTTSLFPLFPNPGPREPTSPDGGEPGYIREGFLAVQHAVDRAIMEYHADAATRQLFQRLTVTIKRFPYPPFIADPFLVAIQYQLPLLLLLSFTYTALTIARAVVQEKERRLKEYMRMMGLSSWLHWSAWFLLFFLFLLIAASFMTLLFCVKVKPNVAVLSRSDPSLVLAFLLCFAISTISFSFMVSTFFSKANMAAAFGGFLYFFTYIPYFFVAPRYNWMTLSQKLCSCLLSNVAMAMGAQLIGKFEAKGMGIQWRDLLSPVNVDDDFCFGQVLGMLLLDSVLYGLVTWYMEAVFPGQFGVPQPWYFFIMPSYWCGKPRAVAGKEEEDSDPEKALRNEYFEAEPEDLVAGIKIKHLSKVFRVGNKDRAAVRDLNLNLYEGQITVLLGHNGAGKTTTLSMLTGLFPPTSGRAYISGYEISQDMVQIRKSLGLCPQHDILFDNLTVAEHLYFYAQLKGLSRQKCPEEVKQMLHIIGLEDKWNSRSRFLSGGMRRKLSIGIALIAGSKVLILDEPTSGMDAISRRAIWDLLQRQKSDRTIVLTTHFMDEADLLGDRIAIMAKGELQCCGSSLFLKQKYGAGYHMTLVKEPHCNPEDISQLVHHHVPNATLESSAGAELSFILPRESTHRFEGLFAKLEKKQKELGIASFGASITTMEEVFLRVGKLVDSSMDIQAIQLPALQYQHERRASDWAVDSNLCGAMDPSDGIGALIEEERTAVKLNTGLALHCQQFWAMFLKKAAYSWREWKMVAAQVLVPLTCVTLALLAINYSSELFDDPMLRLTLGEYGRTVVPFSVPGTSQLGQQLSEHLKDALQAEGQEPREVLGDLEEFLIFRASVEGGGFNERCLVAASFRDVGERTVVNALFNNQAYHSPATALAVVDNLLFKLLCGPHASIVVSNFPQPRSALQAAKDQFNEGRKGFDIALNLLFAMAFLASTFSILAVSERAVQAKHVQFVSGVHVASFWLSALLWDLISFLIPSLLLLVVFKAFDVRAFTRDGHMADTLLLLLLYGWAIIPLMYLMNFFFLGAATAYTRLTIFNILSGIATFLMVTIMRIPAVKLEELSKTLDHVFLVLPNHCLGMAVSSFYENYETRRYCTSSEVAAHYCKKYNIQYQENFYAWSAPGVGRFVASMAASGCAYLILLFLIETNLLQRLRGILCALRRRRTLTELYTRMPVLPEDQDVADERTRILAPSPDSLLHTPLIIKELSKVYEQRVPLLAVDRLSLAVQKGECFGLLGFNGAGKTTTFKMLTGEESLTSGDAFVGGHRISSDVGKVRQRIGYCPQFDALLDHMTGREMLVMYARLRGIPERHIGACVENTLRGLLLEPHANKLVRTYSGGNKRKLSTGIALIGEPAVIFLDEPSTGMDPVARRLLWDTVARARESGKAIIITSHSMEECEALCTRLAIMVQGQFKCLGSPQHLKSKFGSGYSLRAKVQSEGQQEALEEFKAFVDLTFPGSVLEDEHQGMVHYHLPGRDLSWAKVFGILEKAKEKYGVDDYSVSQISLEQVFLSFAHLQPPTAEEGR
inactive: [1] -0.022 | [2] -0.028 | [3] -0.033 | [4] 0.036 | [5] -0.096 | [6] 0.037 | [7] 0.211 | [8] -0.118 | [9] 0 | [10] 0.114

AIFM2 (UniProt Q9BRQ8)
inactive: [1] -0.094 | [2] 0 | [3] 0.224 | [4] 0.071 | [5] -0.117 | [6] 0.117 | [7] 0.068 | [8] -0.025 | [9] 0.018 | [10] -0.01

ALKBH4 (UniProt Q9NXW9)
inactive: [1] 0.014 | [2] -0.073 | [3] 0.026 | [4] -0.011 | [5] 0.017 | [6] -0.052 | [7] -0.069 | [8] 0 | [9] 0.019 | [10] 0.003

APOB (UniProt P04114)
inactive: [1] -0.028 | [2] -0.001 | [3] -0.032 | [4] -0.029 | [5] -0.021 | [6] 0 | [7] -0.055 | [8] -0.067 | [9] 0.015 | [10] 0.097

AFF1 isoform 2 (UniProt P51825)
inactive: [1] -0.001 | [2] -0.085 | [3] 0.027 | [4] 0.071 | [5] -0.068 | [6] -0.007 | [7] -0.041 | [8] -0.002 | [9] 0.005 | [10] 0.021

AMDHD2 isoform 3 (UniProt Q9Y303)
inactive: [1] -0.013 | [2] -0.045 | [3] 0.06 | [4] -0.038 | [5] 0.028 | [6] -0.01 | [7] -0.003 | [8] 0.022 | [9] 0.044 | [10] 0.018

ARGLU1 (UniProt Q9NWB6)
inactive: [1] -0.008 | [2] 0.069 | [3] -0.039 | [4] 0.009 | [5] -0.034 | [6] -0.057 | [7] -0.002 | [8] 0.003 | [9] -0.047 | [10] 0.025

ABCF3 (UniProt Q9NUQ8)
inactive: [1] 0.005 | [2] 0.013 | [3] -0.049 | [4] 0.011 | [5] 0.009 | [6] -0.011 | [7] -0.065 | [8] 0.022 | [9] -0.033 | [10] -0.037

ARL15 (UniProt Q9NXU5)
inactive: [1] -0.035 | [2] 0.004 | [3] -0.009 | [4] 0.011 | [5] 0.079 | [6] -0.033 | [7] 0.005 | [8] 0.004 | [9] -0.031 | [10] 0.038

ANKRD40 (UniProt Q6AI12)
inactive: [1] 0.085 | [2] -0.269 | [3] 0.093 | [4] -0.143 | [5] 0.232 | [6] 0.065 | [7] -0.163 | [8] 0.296 | [9] 0.203 | [10] -0.091

ABHD17A isoform 2 (UniProt Q96GS6)
inactive: [1] -0.016 | [2] -0.046 | [3] 0.081 | [4] 0.025 | [5] 0.022 | [6] -0.009 | [7] -0.07 | [8] -0.023 | [9] 0.025 | [10] 0.006

ACLY (UniProt P53396)
Sequence of UniProt P53396 (P53396 whole entry, looked up): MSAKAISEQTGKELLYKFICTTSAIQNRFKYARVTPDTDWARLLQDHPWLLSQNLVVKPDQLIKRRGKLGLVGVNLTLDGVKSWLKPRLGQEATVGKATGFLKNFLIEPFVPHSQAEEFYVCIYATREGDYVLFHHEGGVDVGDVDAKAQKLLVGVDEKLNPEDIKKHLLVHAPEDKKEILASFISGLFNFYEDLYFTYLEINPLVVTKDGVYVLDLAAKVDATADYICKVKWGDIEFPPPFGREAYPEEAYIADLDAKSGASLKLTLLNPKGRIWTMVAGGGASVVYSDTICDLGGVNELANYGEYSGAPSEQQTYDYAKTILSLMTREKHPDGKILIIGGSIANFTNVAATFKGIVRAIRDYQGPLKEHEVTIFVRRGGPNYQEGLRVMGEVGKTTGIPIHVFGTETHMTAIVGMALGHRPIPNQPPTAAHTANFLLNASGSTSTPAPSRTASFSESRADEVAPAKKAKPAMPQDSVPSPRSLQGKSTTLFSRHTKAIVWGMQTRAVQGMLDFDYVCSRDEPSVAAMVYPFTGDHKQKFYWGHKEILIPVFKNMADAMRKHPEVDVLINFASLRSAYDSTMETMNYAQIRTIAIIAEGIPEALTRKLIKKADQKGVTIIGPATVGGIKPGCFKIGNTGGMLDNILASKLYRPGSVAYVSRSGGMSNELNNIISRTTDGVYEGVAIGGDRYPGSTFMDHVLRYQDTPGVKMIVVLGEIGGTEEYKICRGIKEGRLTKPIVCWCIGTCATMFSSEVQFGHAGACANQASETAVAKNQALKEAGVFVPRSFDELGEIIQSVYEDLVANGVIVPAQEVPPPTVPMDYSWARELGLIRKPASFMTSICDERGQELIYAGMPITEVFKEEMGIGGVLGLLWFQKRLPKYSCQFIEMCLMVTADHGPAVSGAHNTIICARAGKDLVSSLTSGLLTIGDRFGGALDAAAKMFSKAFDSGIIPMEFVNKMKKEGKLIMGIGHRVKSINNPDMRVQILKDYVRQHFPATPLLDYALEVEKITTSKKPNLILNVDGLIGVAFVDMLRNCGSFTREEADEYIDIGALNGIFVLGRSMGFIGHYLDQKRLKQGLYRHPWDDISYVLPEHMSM
inactive: [1] -0.006 | [2] 0.037 | [3] -0.018 | [4] -0.013 | [5] -0.011 | [6] -0.016 | [7] -0.018 | [8] 0.002 | [9] 0.019 | [10] -0.01

ABL1 isoform 2 (UniProt P00519)
inactive: [1] 0.026 | [2] -0.005 | [3] -0.013 | [4] 0.026 | [5] -0.027 | [6] 0.033 | [7] -0.022 | [8] -0.035 | [9] 0.015 | [10] -0.01

ARAP1 (UniProt Q96P48)
inactive: [1] 0.003 | [2] -0.164 | [3] -0.041 | [4] 0.024 | [5] 0.022 | [6] 0.022 | [7] 0.013 | [8] -0.01 | [9] -0.007 | [10] 0.008

ANKRD54 (UniProt Q6NXT1)
inactive: [1] -0.005 | [2] 0.01 | [3] 0.122 | [4] -0.036 | [5] 0.025 | [6] 0.037 | [7] 0.02 | [8] 0.008 | [9] -0.035 | [10] 0.003

ALDH6A1 (UniProt Q02252)
inactive: [1] -0.03 | [2] 0.064 | [3] -0.04 | [4] -0.068 | [5] -0.179 | [6] 0.043 | [7] -0.031 | [8] -0.022 | [9] 0.015 | [10] 0.024
